# Source: PubChem BioAssay
# Shown are actives, neighbours in structure and some others; about 19% of the full set was active somewhere.
# TDP1 cell CPT = growth inhibition of DT40 Tdp1-/-;hTDP1 cells with camptothecin (screen for TDP1 inhibitors); chicken DT40 Tdp1-/-;hTDP1 cells + 20 nM CPT, ATP luminescence, 48 h; Potency, µM (titrated, usually from 46.2 µM), inactives show at the top dose activity change, negative = growth inhibition, usual class: inhibitors; hit rate 12% among 420,000; AID 686979; note: potency is the fitted concentration of half-maximal effect; % is set by controls: 0 for no effect and ±100 for the full control effect; nearly all actives have a fitted effect of over 55% in size
#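 Chicken DT40 Tdp1-/- cells stably complemented with human TDP1 were seeded at 400 cells/well in medium containing 20 nM camptothecin, exposed to pin-transferred compounds, and grown at 37 °C for at least 48 hr. Viability was read as ATP luminescence.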
# IL-1B inflam inh = inflammasome signaling inhibition, IL-1 beta readout; AID 743279; THP-1 LPS/ATP IL-1B secretion, AlphaLISA, 16 h; active compounds read low; hit rate 4.7% among 360,000; activity change, % at 57.5 µM; in the data active = activity change below about -50%; inconclusive = mostly about -30% to -49%; note: % is set by controls: 0 for no effect and ±100 for the full control effect
#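 Secreted IL-1B measured by AlphaLISA bead assay after 16 h compound exposure of THP-1 cells; compounds (final up to 57.5 uM) added 1 h before LPS (250 ng/mL) and ATP (1.25 mM) stimulation; lower signal means less secretion.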
# Chronic BCR inh = blocks chronic active B-cell receptor signaling; AID 493014; hit rate 0.05% among 340,000; ABC-DLBCL IkBa-CBG/CBR reporter, luminescence ratio, 4 h; Potency, µM (top dose mostly 46.1 µM), for the others: at the top dose activity change, negative = inhibition, actives largely listed as inhibitors; active = well fitted inhibition curve with a large enough effect in the signal ratio, with a control signal flat, not every such curve was filed as active; inconclusive = small, poorly fitted or top-dose-only effect, or effect the other way, or a change in a side signal; the % refers to the signal ratio;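 note: potency is the fitted concentration of half-maximal effect; plate controls were basal doxycycline-induced cells for no effect and cells given 10 µM MG132 for full effect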
#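 Doxycycline induced both beetle luciferases in TMD8 lymphoma cells; IKK-driven degradation limits the IkappaBalpha-fused green signal, while red luminescence normalises for cell number and nonspecific effects. Compounds tested up to 46 uM, 4 hrs.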
# DT40 TDP1 no CPT = qHTS for Inhibitors of human tyrosyl-DNA phosphodiesterase 1 (TDP1): qHTS in cells in absence of CPT; DT40 Tdp1-/- hTDP1 cells, no CPT, ATP luminescence, 48 h; Potency, µM (doses to about 46.2 µM), for inactives: at the top dose activity change, negative = growth inhibition, most hits filed as inhibitors; hit rate 15% among 420,000; AID 686978, 2013; note: potency is the fitted concentration of half-maximal effect; % is set by controls: 0 for no effect and ±100 for the full control effect; nearly all actives have a fitted effect of over 55% in size
#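 Compound effects on proliferation are scored in DT40 Tdp1-/-;hTDP1 cells in the absence of CPT. ATP levels (CellTiter-Glo luminescence) are recorded after a ≥48 hr, 37 °C incubation.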
# SW480 rereplic = inducers of DNA re-replication in SW480 colon cancer cells; AID 624297; Potency, µM (top dose mostly 46.1 µM), for inactives: at the top dose re-replication activation, actives largely listed as activators; SW480 DNA re-replication, Hoechst DNA content imaging, 48 h; hit rate 1.8% among 340,000; note: potency is the fitted concentration of half-maximal effect; % of control where 0% means no effect; nearly all actives have a fitted effect of over 55% in size
#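 First, 250 cells per well were seeded. Next, compound or vehicle (23 nL) was pinned in, plates sat 48 hr at 37 C. Finally Hoechst was added for 40 min before fluorescence scanning.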
# MCF10A rerep = DNA re-replication induction in MCF 10a cells | MCF 10A DNA re-replication, Hoechst nuclear intensity, 48 h | Potency, µM (highest dose often 46.1 µM), inactives show at the highest dose activity, positive = re-replication, hits mostly activators | hit rate 2.9% among 350,000 | AID 624296; note: potency is the fitted concentration of half-maximal effect; % of control where 0% means no effect; nearly all actives have a fitted effect of over 50% in size
# * marks the source's active call; other numbers are inactive results; ? = inconclusive; / = not tested or not shown. Unless noted, calls come from the whole dose curve; as a rule, active = well fitted curve in the direction sought with a large enough effect; inconclusive = small, poorly fitted or top-dose-only effect, or another doubt; inactive = no such curve, though single readings can be large; an effect the other way counts as inactive or inconclusive.
SMILES,TDP1 cell CPT,IL-1B inflam inh,Chronic BCR inh,DT40 TDP1 no CPT,SW480 rereplic,MCF10A rerep
CCCCCOc1ccc(C(=O)CCC(=O)Nc2ccc(NC(C)=O)cc2)cc1,-6%,4,5%,-2%,-6%,3%
COc1ccc(C(C)NC(=O)C2CCN(CCOc3ccc(Cl)cc3Cl)CC2)cc1OC (configuration not stated),23µM*,-24,/,23µM*,/,/
COc1ccccc1OCCSc1nc2ccccc2c(=O)[nH]1,?,0,15%,?,0%,21µM*
Cc1nnc(-c2ccc(Oc3ccc(Cl)cc3)c([N+](=O)[O-])c2)o1,?,27,?,23µM*,1%,?
COC(=O)C[C@H]1CC[C@@H](NS(=O)(=O)c2ccc(C)cc2)[C@@H](CO)O1,-4%,41,/,10%,/,/
COc1ccccc1NC(=O)CCn1c(=O)c2cccn2c2ccccc21,?,-4,4%,23µM*,26%,0%
O=C1CC/C=C\C[C@@H](CC(=O)N(CCO)Cc2ccccc2)C(=O)NC[C@@H](c2ccccc2)O1,-2%,5,5%,-26%,-1%,10%
CCc1nc2ccc(C(=O)NCCC(C)C)cn2c1N(CC)CCN(C)C,-8%,-4,/,-13%,/,/
COc1ccc(C(=O)CNc2cccc(F)c2)cc1,-15%,-12,3%,-11%,25%,1%
O=C(CCN1C(=O)S/C(=C/c2ccc(Cl)cc2)C1=O)N1CCOCC1,12µM*,13,-9%,16µM*,-5%,2%
COC(=O)c1ccc(Oc2ccc(S(=O)(=O)N3CCCCC3)cc2N)cc1,?,12,?,16µM*,-3%,7%
CCOc1cc(CNC(=O)Cn2ncn3c(cc4cc(F)ccc43)c2=O)cc(OCC)c1OCC,3%,/,/,-20%,/,/
CSc1ccc(CN2CCC2(C)C(=O)NCc2ccc3c(c2)OCO3)cc1 (configuration not stated),15µM*,4,/,?,/,/
COc1ccc(C)c2sc(N(Cc3cccnc3)C(=O)c3cccs3)nc12,?,/,-8%,?,/,/
O=C(COC(=O)C1CCC1)NC(=O)c1ccccc1,15%,12,15%,16%,1%,-2%
CC(C)(CNC(=O)c1cccc(NS(=O)(=O)c2ccc(Br)cc2)c1)N1CCOCC1,-1%,25,-1%,?,-5%,?
CCC12CN3CC(C)(CN(C1)C3c1ccccc1C)C2=O (configuration not stated),-2%,/,/,-1%,/,/
CCn1c(Sc2ccc([N+](=O)[O-])cn2)nnc1-c1ccco1,1.6µM*,-82*,?,2.1µM*,8%,6.5µM*
COc1cccc(C2Nc3c(F)cc(Br)cc3C3C=CCC32)c1OC (configuration not stated),16µM*,-6,0%,18µM*,3%,?
Cc1cc(C)n(-c2ccccc2C#N)n1,8%,-6,9%,-3%,-94%,0%
Cc1ccc2onc(CC(=O)N3CCN(c4ccccc4)CC3)c2c1,-43%,/,/,?,/,/
CCOc1ccc(C(=O)c2cc([N+](=O)[O-])ccc2N2CCOCC2)cc1,0.13µM*,8,?,0.16µM*,0.058µM*,?
Nc1nc(NC2CC2)c2ncn([C@@H]3C=C[C@@H](CO)C3)c2n1,12µM*,/,/,15µM*,/,/
Cc1ccc(-c2nn(C)c(=O)c3ccccc23)cc1S(=O)(=O)N1CCCC1,15µM*,21,?,?,-20%,19%
Cc1ccc(N(C)S(=O)(=O)c2cccc(C(=O)NCC(c3cccs3)N3CCOCC3)c2)cc1 (configuration not stated),?,-4,0%,?,?,6%
SMILES,TDP1 cell CPT,IL-1B inflam inh,Chronic BCR inh,DT40 TDP1 no CPT,SW480 rereplic,MCF10A rerep
O=C(/C=C/c1ccco1)Nc1ccc(CN2CCOCC2)cc1,-8%,-7,?,-3%,22%,4%
COc1cc(SC)ccc1C(=O)Nc1ccc2ncccc2c1,?,-12,?,?,-38%,?
CCOC(=O)c1c(C)cc2c(CO)n[nH]c(=O)c2c1C,?,-11,/,?,/,/
O=Nc1c(O)n(Cc2ccc(Cl)cc2Cl)c2ccccc12,-16%,-58*,?,-27%,2%,?
CC1CCN(C(=O)c2cc(-c3ccc(Cl)cc3)on2)CC1,?,/,/,-21%,/,/
CCc1ccc(S(=O)(=O)Nc2ccc3c(c2)n(C)c(=O)c(=O)n3C)cc1,?,/,/,15µM*,/,/
CCN(CC(=O)Nc1ccc(OC)cc1)C(=O)c1cc(-c2cccs2)nn1-c1ccccc1,?,-11,-11%,16µM*,-4%,?
CCc1nn2c(=O)cc(COC(=O)c3cccs3)nc2s1,-16%,/,/,-2%,/,/
O=C(NCc1cccnc1)c1cc(C2CCCCN2C(=O)OCCF)on1 (configuration not stated),6%,0,/,-10%,/,/
O=C1C(=O)N(CCN2CCOCC2)C(c2ccccn2)/C1=C(/O)c1ccc(F)cc1 (configuration not stated),?,21,0%,23µM*,-5%,?
Cc1sc2nc(SCC(=O)OC(C)C)n(C)c(=O)c2c1C,-27%,-11,1%,23µM*,-9%,12%
Cc1ccc2cc(C#N)c(N3CCCN(S(=O)(=O)c4ccccc4)CC3)nc2c1C,-9%,22,/,-13%,38%,?
O=C(O)c1[nH]c(-c2ccccc2)c2c1C(=O)N(C1CC1)C2=O,-25%,28,/,?,/,/
CN1CCN(CCCNC(=O)c2cnn(-c3ccccc3)c2C2CCN(C(=O)OC(C)(C)C)CC2)CC1,-13%,/,/,-5%,/,/
Fc1ccc(-n2cc(CNCCc3cccnc3)c(-c3ccccc3Cl)n2)cc1,15µM*,-76*,?,23µM*,-5%,16%
Cc1c(NC(=S)N/N=C/c2ccc(N(C)C)cc2)c(=O)n(-c2ccccc2)n1C,16µM*,0,2%,?,0%,-3%
Cc1ccc2c(c1)[C@@H]1[C@H](CO2)[C@H](c2ccccc2)[C@]2(C)C(=O)N[C@H](C)C(=O)N12,?,17,4%,?,-5%,-35%
